This is a sample that favours compounds with a hit; in the whole collection about 1.5% have one here.
AF4-AF9 inh: inhibitors of human MLL-AF4/AF9 interaction; P42568; AlphaScreen, biotin-AF4 peptide binding to FLAG-AF9; inhibition, % at 10 µM; 350,000 tested, 0.47% active; AID 651704;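 active = every replicate reaching a set inhibition limit, whatever the replicate mean, cut at about 25% in these data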
NSD2 inh: inhibitors of human histone methyltransferase NSD2. NSD2 peptide methylation, AlphaScreen, 120 min. 310,000 tested, 0.54% active. O96028. inhibition, % at 12.5 µM; in the data active = inhibition above about 50%
RAD52 anneal inh: blocks human RAD52 DNA annealing. recombinant RAD52 DNA annealing, FRET fluorescence. inhibition, % at 18.7 µM. 360,000 tested, 0.46% active. AID 651710;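 active = every replicate showing at least 50% inhibition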
Casp6 inh: inhibitors of human caspase-6; purified caspase-6, Z-VEID-R110 cleavage fluorescence; inhibition, % at 12.5 µM; P55212; AID 686996; 350,000 tested, 0.53% active;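 active = mean inhibition across replicates at least about 35%, with every replicate also reaching that limit, limit read from the data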
Target sequence (P55212 24-179 limits assumed): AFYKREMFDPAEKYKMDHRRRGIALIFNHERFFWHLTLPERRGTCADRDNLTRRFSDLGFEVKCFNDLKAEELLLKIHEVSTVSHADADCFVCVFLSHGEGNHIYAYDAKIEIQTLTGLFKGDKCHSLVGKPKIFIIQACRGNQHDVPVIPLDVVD
Target sequence (P55212 194-293 limits assumed): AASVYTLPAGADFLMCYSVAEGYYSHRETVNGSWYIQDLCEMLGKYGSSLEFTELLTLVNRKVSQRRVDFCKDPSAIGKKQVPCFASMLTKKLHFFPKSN
miR122 inh: miR-122 inhibition in Huh7 cells; 340,000 tested, 0.3% active; Huh7 miR-122 Renilla luciferase sensor, 48 h; neutral wells = 0, positive control = 100; AID 602342; activation (reporter increase), % at 12.5 µM;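 active = mean replicate activation score at least 90 and every replicate individually at or above 90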;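 note: higher luciferase means less miR-122 activity so hits act as miR-122 inhibitors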
AlphaScreen art: interferes with AlphaScreen signal, flagging NSD2 false positives; shares compounds with NSD2 inh; AlphaScreen artifact counterscreen, preloaded methylated H4 peptide; AC35, µM (titrated, usually from 10 µM); 1,500 tested, 9.4% active; call rule not given here
A number is an active result.

For Cc1nc(/N=C(\N)NC(=O)c2ccccc2)nc2ccccc12 the results were AF4-AF9 inh inactive, NSD2 inh inactive, RAD52 anneal inh inactive and Casp6 inh inactive.
C/C=C/c1ccc([C@@H]2[C@@H](CO)N(C(=O)CN(C)C)C23CN(C(=O)C2CCC2)C3)cc1 was read as AF4-AF9 inh inactive, RAD52 anneal inh inactive and Casp6 inh inactive.
Screening O=[N+]([O-])c1ccccc1/C=N\N1CCN(c2ccccc2)CC1 returned AF4-AF9 inh inactive, NSD2 inh inactive, RAD52 anneal inh inactive and Casp6 inh inactive.
C[C@@H]1CN([C@@H](C)CO)C(=O)Cc2cc(N(C)C)ccc2O[C@@H]1CN(C)C(=O)Nc1ccc2c(c1)OCO2 was read as AF4-AF9 inh inactive, RAD52 anneal inh inactive, Casp6 inh inactive and miR122 inh inactive.
For CCC(=O)N1C[C@@H](C)[C@@H](OC)CN(C)C(=O)c2cc(NS(=O)(=O)CC)ccc2OC[C@H]1C the results were AF4-AF9 inh inactive, RAD52 anneal inh inactive, Casp6 inh inactive and miR122 inh inactive.
Screening C[C@H](CO)N1C[C@H](C)[C@H](CN(C)C(=O)C2CC2)Oc2ncc(C3=CCCC3)cc2C1=O returned miR122 inh inactive.
For COc1cc(N)c2ncccc2c1Br the results were AF4-AF9 inh inactive, NSD2 inh 152, RAD52 anneal inh inactive, Casp6 inh 93 and AlphaScreen art inactive.
For CCCCn1c(N)c(N(CCC(C)C)C(=O)COC(=O)c2ccc([N+](=O)[O-])s2)c(=O)[nH]c1=O the results were AF4-AF9 inh inactive, NSD2 inh 53, RAD52 anneal inh inactive, Casp6 inh 95, miR122 inh inactive and AlphaScreen art inactive.
Cc1[nH]n(-c2ccccc2)c(=O)c1C(C[N+](=O)[O-])c1ccc(F)cc1 (configuration not stated) was read as NSD2 inh 64.8 and AlphaScreen art inactive.
For CC1CCCN(C2=C(NS(=O)(=O)c3ccc(Br)cc3)C(=O)c3ccccc3C2=O)C1 (configuration not stated) the results were AF4-AF9 inh inactive, NSD2 inh inactive, RAD52 anneal inh inactive, Casp6 inh inactive and miR122 inh inactive.
`CC(C)CN(C(=O)COC(=O)c1ccc([N+](=O)[O-])s1)c1c(N)n(Cc2ccccc2)c(=O)[nH]c1=O` gave AF4-AF9 inh inactive, NSD2 inh 65, RAD52 anneal inh inactive, Casp6 inh 82, miR122 inh inactive and AlphaScreen art inactive.
Screening COc1ccc2c3c([nH]c2c1)[C@@H](CO)N(Cc1ccccc1)CC31CN(C(=O)c2cccnc2)C1 returned AF4-AF9 inh inactive, RAD52 anneal inh inactive and Casp6 inh inactive.
Screening CCCCN(CCCC)S(=O)(=O)c1ccc(NS(=O)(=O)c2ccc(NC(C)=O)cc2)cc1 returned AF4-AF9 inh inactive, NSD2 inh inactive, RAD52 anneal inh inactive, Casp6 inh inactive and miR122 inh inactive.
Screening CN(C)/C=C1\C=C2C(=O)c3ccccc3N2C1=O returned AF4-AF9 inh inactive, NSD2 inh 144, RAD52 anneal inh inactive, Casp6 inh inactive, miR122 inh inactive and AlphaScreen art inactive.
Screening Nc1cccc2cnccc12 returned NSD2 inh 107, miR122 inh inactive and AlphaScreen art inactive.
`COC(=O)c1ccc(Cn2cnc3c(sc4nc(N5CCOCC5)c5c(c43)CCCC5)c2=O)o1` gave NSD2 inh 75, miR122 inh inactive and AlphaScreen art inactive.
Cc1c(C#N)c(N)nc2c3c(sc12)NC(=O)CC3c1ccc(F)cc1 (configuration not stated) was read as NSD2 inh inactive and miR122 inh inactive.
For COc1cc(C)c(CN2CCSCC2)cc1C the results were AF4-AF9 inh inactive, NSD2 inh inactive, RAD52 anneal inh inactive, Casp6 inh inactive and miR122 inh inactive.
For CNCCOc1ccccc1-c1ccccc1 the results were NSD2 inh 76, miR122 inh inactive and AlphaScreen art inactive.
c1ccc(CN2CCN(c3nc(-c4ccccc4)nc(-n4ccnc4)n3)CC2)cc1 was read as NSD2 inh 63, miR122 inh inactive and AlphaScreen art inactive.

Screening results as filed in PubChem BioAssay.
